Source: PubChem (National Center for Advancing Translational Sciences (NCATS))
A selection: hits, their analogues and other compounds. The true share with any hit is near 1.7%.
GLP1R cytotox: cytotoxicity counter-screen for GLP-1 receptor inverse agonists | Potency, µM (highest dose often 38.3 µM), for the others: top-dose activity change, negative = inhibition, actives largely listed as inhibitors | 410,000 compounds, 0.13% hits | HEK293 cAMP-luciferase reporter cells, luminescence, 24 h;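 note: loss of luciferase light is scored as toxicity; % is set by controls: 0 for no effect and ±100 for the full control effect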
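Cells in DMEM/10% Nu serum/1% pen-strep, 1536-well format. Pre-incubated 12 h, dosed with 23 nL compound, incubated a further 24 h. Luciferase detection, 12 min at room temp, luminescence.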
GLP-1R inv ag: inverse agonists of human GLP-1 receptor. HEK293 GLP-1R CRE-luciferase, luminescence, 24 h; GLP-1R form is constitutively active. Potency, µM (series often up to 38.3 µM), inactives show at the highest dose activity change, negative = inhibition, actives largely listed as inhibitors. 410,000 compounds, 1.6% hits; note: % is set by controls: 0 for no effect and ±100 for the full control effect; nearly all actives have a fitted effect of over 55% in size
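Readout was luciferase luminescence, measured 12 min after detection reagent at room temperature. Beforehand, GLP-1R reporter HEK293 cells had sat 12 h, then received compounds for 24 hr at 37 deg C.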
PTHR1 agonist: activates the human parathyroid hormone receptor PTHR1; HEK293 GP2 PTHR1 cells, GloSensor cAMP luminescence, 1 h; Potency, µM (top dose mostly 115 µM), for the others: at the top dose activation, hits mostly activators; 410,000 compounds, 0.075% hits; note: nearly all actives have a fitted effect of over 55% in size
Target sequence (Q03431 whole entry, looked up): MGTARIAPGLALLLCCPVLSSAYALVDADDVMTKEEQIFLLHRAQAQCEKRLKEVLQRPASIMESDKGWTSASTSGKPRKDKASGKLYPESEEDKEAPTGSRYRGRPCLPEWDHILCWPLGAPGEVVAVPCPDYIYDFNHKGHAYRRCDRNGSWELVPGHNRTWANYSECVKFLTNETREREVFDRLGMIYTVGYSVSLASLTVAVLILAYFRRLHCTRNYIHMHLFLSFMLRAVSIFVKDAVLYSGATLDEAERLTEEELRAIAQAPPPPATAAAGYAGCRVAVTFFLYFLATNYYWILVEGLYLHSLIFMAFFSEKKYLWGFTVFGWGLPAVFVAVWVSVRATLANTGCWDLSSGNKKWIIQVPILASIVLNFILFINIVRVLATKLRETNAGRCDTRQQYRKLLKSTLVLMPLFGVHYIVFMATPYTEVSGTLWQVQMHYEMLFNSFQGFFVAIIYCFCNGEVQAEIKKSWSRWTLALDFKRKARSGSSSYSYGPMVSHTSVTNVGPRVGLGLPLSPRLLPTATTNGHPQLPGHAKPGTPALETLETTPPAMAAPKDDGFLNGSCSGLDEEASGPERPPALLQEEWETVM
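HEK-293-derived GP2 cells expressing PTHR1 and a GloSensor cAMP reporter, 3,000/well, plated overnight, given luciferin plus IBMX (each 0.5 mM as added) for 1 h at 37 °C, then compound for 1 h at 37 °C. Luminescence was read after 15 min at room temperature.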
GLP-1R agonist: agonists of human GLP-1 receptor. P43220. HEK293 GLP-1R CRE-luciferase, luminescence, 4-6 h; cells express a hypersensitive GLP-1R form. Potency, µM (top dose mostly 45.6 µM), inactives show at the highest dose activation, most hits filed as activators. 380,000 compounds, 0.007% hits. AID 624172; note: % of control where 0% means no effect
The depositor's hits bear a star; [ ] = remark or other dose. Calls come from the whole dose curve; as a rule, active = well fitted curve in the direction sought with a large enough effect; inconclusive = small, poorly fitted or top-dose-only effect, or another doubt; inactive = no such curve, though single readings can be large; an effect the other way counts as inactive or inconclusive. Potency is the fitted concentration of half-maximal effect.

Screening COCCCN(C(=O)Cc1csc(-c2cccc(Cl)c2)n1)c1c(N)n(Cc2ccccc2)c(=O)[nH]c1=O returned GLP1R cytotox -2%, GLP-1R inv ag 4%, PTHR1 agonist -27% and GLP-1R agonist -1%.
For Cc1cc(Nc2ccc(F)cc2F)nc(-n2nc(C)cc2C)n1 the results were GLP1R cytotox -2%, GLP-1R inv ag -21% and PTHR1 agonist -4%.
`Cc1cc(N2CCN(C)CC2)nc2ccc(NC(=S)N3CCN(c4ccc(F)cc4)CC3)cc12` gave GLP1R cytotox inconclusive, GLP-1R inv ag inconclusive, PTHR1 agonist inactive and GLP-1R agonist 0%.
`CC1=NN(C(=O)COc2ccc(C)c(C)c2)C(O)(c2ccc(Cl)cc2)C1` (configuration not stated) gave GLP1R cytotox -13%, GLP-1R inv ag 13µM*, PTHR1 agonist -36% and GLP-1R agonist 7%.
Cc1[nH]c2ccccc2c1C1(O)C(=O)N(C(C)C)c2ccccc21 (configuration not stated) was read as GLP1R cytotox 2%, GLP-1R inv ag 14%, PTHR1 agonist 4% and GLP-1R agonist 3%.
`O=C(c1ccco1)N1CCN(S(=O)(=O)c2ccc(C3CCCCC3)cc2)CC1` gave GLP1R cytotox -3%, GLP-1R inv ag 19%, PTHR1 agonist -21% and GLP-1R agonist -1%.
Screening Cc1ccc(C(=O)N2CCN(Cc3ccc4c(c3)OCO4)CC2)c(Cl)c1 returned GLP1R cytotox 8%, GLP-1R inv ag 6.3µM*, PTHR1 agonist -27% and GLP-1R agonist 8%.
Screening CCOc1ccc(CCN2C(=S)N([C@@H](CC(C)C)CN3CCCC3CN3C(=S)NC[C@@H]3Cc3ccc(O)cc3)C[C@@H]2Cc2ccccc2)cc1 (some centres not stated) returned GLP1R cytotox 1%, GLP-1R inv ag 11µM*, PTHR1 agonist inactive and GLP-1R agonist -1%.
`COc1ccc(S(=O)(=O)N2CCOCC2)cc1C(=O)Nc1ccc(N2CCCCCC2)cc1` gave GLP1R cytotox -22%, GLP-1R inv ag 10µM*, PTHR1 agonist -18% and GLP-1R agonist 3%.
For CCOc1ccc(/C=N/NC(=O)Cc2csc(Nc3cccc(C(F)(F)F)c3)n2)c(OCC)c1 the results were GLP1R cytotox -21%, GLP-1R inv ag inconclusive, PTHR1 agonist -1%[57.5 µM] and GLP-1R agonist -5%.
For Cc1[nH]c2ccccc2c1C(C[N+](=O)[O-])c1cccs1 (configuration not stated) the results were GLP1R cytotox -2%, GLP-1R inv ag inconclusive, PTHR1 agonist -23% and GLP-1R agonist 3%.
For CCOc1ccccc1NS(=O)(=O)c1c(-c2ccc(C)cc2)csc1C(=O)OC the results were GLP1R cytotox 1%, GLP-1R inv ag 11µM* and PTHR1 agonist inactive.
C[C@]12O[C@H](C[C@]1(O)CO)n1c3ccccc3c3c4c(c5c6ccccc6n2c5c31)CNC4=O was read as GLP-1R agonist -11%.
`CN(CC(=O)Nc1ccccc1Cl)C(=O)c1ccc(Cl)c(S(=O)(=O)N2CCCCCC2)c1` gave GLP1R cytotox -16%, GLP-1R inv ag inconclusive, PTHR1 agonist -31% and GLP-1R agonist 13%.
Screening COc1cc2ccccc2cc1C(=O)N1CCc2ccccc21 returned GLP1R cytotox inconclusive, GLP-1R inv ag 7.9µM*, PTHR1 agonist -27% and GLP-1R agonist 2%.
FC(F)(F)c1cc(Nc2ccccc2)nc(-c2ccccn2)n1 was read as GLP1R cytotox inconclusive, GLP-1R inv ag 3.5µM*, PTHR1 agonist inactive and GLP-1R agonist 14%.
For CC1CCN(S(=O)(=O)N2CCCC(C(=O)NCc3ccccc3Cl)C2)CC1 (configuration not stated) the results were GLP1R cytotox 10%, GLP-1R inv ag 7.1µM*, PTHR1 agonist -1% and GLP-1R agonist 6%.
Screening COc1ccc(CN2CCN(Cc3nc4ccccc4s3)CC2CCO)c(C)c1C (configuration not stated) returned GLP1R cytotox inconclusive, GLP-1R inv ag 7.9µM*, PTHR1 agonist -50% and GLP-1R agonist 7%.
`CCCc1ccc(-c2cc(C(=O)N3CCN(c4ccccn4)CC3)c3ccccc3n2)cc1` gave GLP1R cytotox -13%, GLP-1R inv ag 3.2µM*, PTHR1 agonist -16% and GLP-1R agonist -2%.
COc1cc(Cl)c(C)cc1NCC(=O)Nc1cccc(S(=O)(=O)N2CCCC2)c1 was read as GLP1R cytotox -15%, GLP-1R inv ag 8.9µM*, PTHR1 agonist -51% and GLP-1R agonist -5%.
`CC(C)CC1C(=O)N(Cc2cn(CCC3OCCCO3)nn2)CCS(=O)(=O)N1Cc1ccc(-c2ccncc2)cc1` (configuration not stated) gave GLP1R cytotox -1%, GLP-1R inv ag 11%, PTHR1 agonist -37% and GLP-1R agonist 7%.
Screening CCOc1cc(C(=O)NCC(C)(C)CNC(=O)c2cc(OCC)c(OCC)c(OCC)c2)cc(OCC)c1OCC returned GLP1R cytotox -13%, GLP-1R inv ag 10µM*, PTHR1 agonist inactive and GLP-1R agonist 1%.
For Cc1ccc(OCCNC(=O)c2cccc(S(=O)(=O)NCc3ccccc3)c2)cc1 the results were GLP1R cytotox inconclusive, GLP-1R inv ag 5µM*, PTHR1 agonist -38% and GLP-1R agonist 4%.
`CCCCCC(=O)NC(=S)NC1C2CC3CC(C2)CC1C3` (configuration not stated) gave GLP1R cytotox inconclusive, GLP-1R inv ag inconclusive, PTHR1 agonist inactive and GLP-1R agonist 15%.
Screening Cc1ccc(-c2nc(SCC(=O)Nc3cc(S(=O)(=O)N4CCCCC4)ccc3Cl)n[nH]2)cc1 returned GLP1R cytotox inconclusive, GLP-1R inv ag 10µM*, PTHR1 agonist -33% and GLP-1R agonist 14%.
For CC1(C(=O)Nc2cccc(OC(F)(F)F)c2)Cc2c(-c3ccc4c(c3)OCO4)ccnc2O1 (configuration not stated) the results were GLP1R cytotox inconclusive, GLP-1R inv ag inconclusive, PTHR1 agonist -5% and GLP-1R agonist 9%.
CCOc1cc(CNCCO)cc(Br)c1OCc1ccccc1 was read as GLP1R cytotox -28%, GLP-1R inv ag 6.3µM*, PTHR1 agonist -1% and GLP-1R agonist 7%.
Screening Cc1ccc2c(c1)c1c(n2CC(O)Cn2ccnc2C)C(=O)CCC1 (configuration not stated) returned GLP1R cytotox 2%, GLP-1R inv ag inconclusive, PTHR1 agonist inactive and GLP-1R agonist -3%.
Screening Cc1cc(C)cc(C(=O)N2CC(C)OC(C)C2)c1 (configuration not stated) returned GLP1R cytotox 1%, GLP-1R inv ag 0%, PTHR1 agonist 11% and GLP-1R agonist -4%.
Cc1sc2ncnc(SC(C)C(=O)N3c4ccccc4Sc4ccccc43)c2c1C (configuration not stated) was read as GLP1R cytotox -12%, GLP-1R inv ag 8.9µM*, PTHR1 agonist inactive and GLP-1R agonist 0%.
For COc1ccc(CCNC(=O)c2cc(-c3ccccc3)nc3ccccc23)cc1OC the results were GLP1R cytotox -2%, GLP-1R inv ag 19%, PTHR1 agonist inactive and GLP-1R agonist 17%.
C=CC[C@H](CC(=O)N(CCO)Cc1ccccc1)C(=O)N[C@H](COC(=O)[C@@H](CC=C)Cc1ccc(F)cc1)C(C)(C)C was read as GLP1R cytotox -25%, GLP-1R inv ag 10µM*, PTHR1 agonist -32% and GLP-1R agonist 0%.
For COCCNc1nc(NCc2ccccc2OC)c2sccc2n1 the results were GLP1R cytotox -2%, GLP-1R inv ag inconclusive, PTHR1 agonist -21% and GLP-1R agonist 4%.
